# Measured values reported in PubChem BioAssay (EPA / NIEHS).
# Calls of active or inactive are those of the source. How the source made its calls: active means hit-call score of the fitted dose curve at least 0.9, where 1 is the maximum; inactive means score below 0.9.
# Test: CCTE_Shafer_MEA_acute_burst_percentage_std: CCTE's Neural Acute Assay for Standard Deviation of Burst Percentage, Shafer Lab (AID 2284018);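 further: fitted in the negative direction so actives lower burst percentage SD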
# Protocol: CCTE_Shafer_MEA_acute assay is conducted using Axion Biosystems 48 well microelectrode array (MEA) plates and Maestro recording system. Each well of the MEA plate contains a grid of 16 microelectrodes embedded in the culture surface. Electrically active cells, such as neurons, can be cultured over the electrodes, and electrical activity in these cells can be recorded extracellularly. The spontaneous firing of neurons is captured from each electrode on a microsecond timescale providing both temporally and spatially precise data. […] The CCTE_Shafer_MEA_acute assay uses primary cultures of rat cortical neurons. As these cultures mature over time, neural networks develop functional activity and form cohesive networks in which electrical activity can be highly coordinated. Baseline 40-minute recordings are made on days post-plating 13 or 15, followed by a secondary 40-minute recording after chemical exposure.CCTE_Shafer_MEA_acute_burst_percentage_std is a component of the CCTE_Shafer_MEA_acute assay. It measures the percentage of spikes (action potential firing) in a single-electrode burst (temporally-clustered groups of spikes) as the number of spikes in bursts divided by the total number of spikes during a recording in a microelectrode array (MEA) using Axion Biosystems Maestro 768 channel amplifier with the AxIS adaptive spike detector. The standard deviation of the burst percentages across electrodes is calculated to report a well-level value. The recordings before and after chemical treatment are used to calculate a percent change in the standard deviation of the burst percentage in each well.Data from the assay component CCTE_Shafer_MEA_acute_burst_percentage_std was analyzed into 1 assay endpoint. This assay endpoint, CCTE_Shafer_MEA_acute_burst_percentage_std, was analyzed in the negative analysis fitting direction relative to DMSO as the negative control and baseline of activity. Using a type of functional reporter, gain or loss-of-signal activity can be used to understand electrical activity.
# Spontaneous activity in the cortical cultures was recorded using an Axion Biosystems Maestro 768 channel amplifier and Axion Integrated Studios (AxIS) v1.8 (or later) software. The amplifier recorded from all channels simultaneously (gain = 1200 x; sampling rate = 12.5 kHz/channel): raw signals were filtered with a Butterworth band-pass filter (300-5000 Hz), which filters out slower local field potentials leaving only fast potentials, i.e., "spikes", arising from extracellular currents associated with action potentials (Pine 2006; Wheeler and Nam 2011). On-line spike detection of filtered signals was conducted with the AxIS adaptive spike detector, using a threshold of 8x the root mean squared (rms) noise on each channel. Any electrodes with rms noise levels greater than 5 uV were grounded (e.g., no data were recorded). Once grounded, an electrode was grounded for the duration of the experiment. All recordings were conducted at 37 C. Wells were deemed usable if on the day of the exposure >/= 10 electrodes were active (defined as >/= 5 spikes/min). On DIV 13 or 15, a minimum of three wells from one cortical culture preparation were treated with each compound (0.03-40 uM). Prior to recording baseline activity, each mwMEA plate was placed in the Maestro at 37 C and allowed to sit for 20 min while firing rates stabilized. Baseline activity (40 min) was recorded before the addition of each compound. An additional 40 min of spontaneous activity was recorded in the presence of each compound. Changes in network parameters relative to baseline were assessed following compound treatment.
SMILES,outcome,AC50
O=C(Cc1ccccc1)OCCc1ccccc1,inactive,–
Oc1cc(Cl)c(Cl)cc1Cl,–,32.6 µM (active)
OCCCCO,inactive,–
CC1(C)[C@H](C(=O)O[C@H](C#N)c2cccc(Oc3ccccc3)c2)[C@@H]1/C=C(\Cl)C(F)(F)F,inactive,–
CCCCOC(=O)COC(=O)c1ccccc1C(=O)OCCCC,inactive,–
CS(=O)(=O)c1ccc(C(=O)C2C(=O)CCCC2=O)c(Cl)c1COCC(F)(F)F,inactive,–
CC(C)[C@@H](Nc1ccc(C(F)(F)F)cc1Cl)C(=O)OC(C#N)c1cccc(Oc2ccccc2)c1 (stereo not given in full),–,1.28 µM (active)
N#Cc1cccnc1,inactive,–
CCCCCCCCCCCCc1cccc(S(=O)(=O)O)c1,inactive,–
CN(C)C(=S)S,inactive,–
Oc1ccc(Cc2ccc(O)cc2)cc1,inactive,–
Cc1cc(C(F)(C(F)(F)F)C(F)(F)F)ccc1NC(=O)c1cccc(I)c1C(=O)NC(C)(C)CS(C)(=O)=O,inactive,–
CC(C)(C)c1ccccc1O,–,31.8 µM (active)
Cc1ccccc1OP(=O)(Oc1ccccc1C)Oc1ccccc1C,–,24.2 µM (active)
Clc1cccc(Cl)c1Cl,inactive,–
